For 35 compounds, composite z-score results are on record in PubChem BioAssay.

The structures appear in SMILES notation.

Streptavidin (Streptomyces avidinii), sequence (P22629 whole entry, looked up): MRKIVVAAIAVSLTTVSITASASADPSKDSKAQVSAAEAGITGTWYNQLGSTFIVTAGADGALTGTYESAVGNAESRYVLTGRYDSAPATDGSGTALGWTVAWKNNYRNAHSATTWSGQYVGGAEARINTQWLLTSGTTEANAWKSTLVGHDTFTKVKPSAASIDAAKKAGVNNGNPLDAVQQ

One assay has as its target Streptavidin (Streptomyces avidinii) (UniProt P22629). As to the kind of experiment: streptavidin binders on small-molecule microarray, primary screen, artefact control for SMM compound annotation, biophysical, 635/667 nm fluorescence (AID 1147).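 Also: signal reflects streptavidin binding to arrayed compounds as a control protein.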 The note with it: streptavidin binding, higher = more signal.
Compound `O=c1cccc(-c2ccccc2C(F)(F)F)o1` returned a composite z-score of -0.318. As for `COCCOC(=O)N1C(=O)[C@@]2(c3cc(C#CCC(C(=O)OC)C(=O)OC)ccc31)[C@H](c1ccc(OCCO)cc1)N1[C@H](c3ccccc3)[C@H](c3ccccc3)OC(=O)[C@H]1[C@@H]2C(=O)N1CCCCCCC1`, the composite z-score is 2.53. In turn, `C[C@H]1NC(=O)C([C@@H](C)OCc2ccccc2)NC(=O)[C@@]23C(=O)N[C@@H](Cc4ccccc4)C2[C@H](C)[C@@]2(C)O[C@H]2C3/C=C/C/C=C\CNC1=O` (stereo not given in full) gave a composite z-score of -0.556. As for `COCC(=C=CC[C@@H](O)c1cccc(OCCO)c1)C[C@@H](O)COCc1ccccc1`, the composite z-score came to 0.709. The compound `C=C(CCCC)C(=O)CC[C@H](OC(C)=O)c1ccccc1OCCO` registered a composite z-score of -0.478. As for `CCC[C@@H]1C=C(C(=O)OCC)[C@H](c2ccccc2)N1S(=O)(=O)c1ccc(C)cc1`, the composite z-score is 0.795. `COCCOC(=O)N1C(=O)[C@@]2(c3cc(C#CC4(O)CCCCCC4)ccc31)[C@H](C(=O)N1CCc3cc(OC)c(OC)cc3C1)[C@H]1C(=O)O[C@H](c3ccccc3)[C@H](c3ccccc3)N1[C@@H]2c1ccc(O)cc1` yielded a composite z-score of 0.398. Consider `Cc1ccc(F)cc1S(=O)(=O)N[C@@H]1CCN(Cc2ccc3c(c2)OCO3)C1`, for which the composite z-score is -0.194.

Compound `COCCOC(=O)N1C(=O)[C@@]2(c3cc(C#CC4(O)CCCCCC4)ccc31)[C@H](c1ccc(OCCO)cc1)N1[C@H](c3ccccc3)[C@H](c3ccccc3)OC(=O)[C@H]1[C@@H]2C(=O)N1CCCCCCC1` returned a composite z-score of 1.68. Consider `CC(c1ccccc1)C(O)C1C=CC2C(=O)N(c3ccccc3)C(=O)C2N1Nc1ccc(C#N)cc1` (stereo not given), for which the composite z-score amounted to 0.17. On the same count and under the same terms, for `COC(=O)C(CC#Cc1ccc2c(c1)[C@]1(C(=O)N2)[C@H](c2ccc(O)cc2)N2[C@H](c3ccccc3)[C@H](c3ccccc3)OC(=O)[C@H]2[C@@H]1C(=O)N1CCc2cc(OC)c(OC)cc2C1)C(=O)OC` the value was 0.455. Compound `C[N+](C)(C)CCCCCCNC(=O)[C@H]1C[C@H]2C(=O)NCC(=O)N2[C@H]1c1cccc(OCCO)c1` displayed a composite z-score of -0.518. In turn, `COC(=O)c1c(CC[C@@H](CO)NC(=O)N[C@@H](Cc2ccccc2)Cn2cc(-c3cncn3C)nn2)oc(C(C)=O)c1C(=O)OC` registered a composite z-score of -0.0808. Still for that read-out and setting: the result for `O=C1O[C@@H](c2ccccc2)[C@@H](c2ccccc2)N2[C@@H](c3ccc(O)cc3)[C@]3(C(=O)Nc4ccc(C#CC5=CCCCC5)cc43)[C@@H](C(=O)N3CCCCCCC3)[C@H]12` reads 1.1. Still for that read-out and setting: for `COC(=O)C1=CC(CCCO)=CC(C2CC2)N(Cc2cccc(OC(F)(F)F)c2)C=C1C(=O)OC` (stereo not given) the value was 0.307; for `COCCOC(=O)N1C(=O)[C@@]2(c3cc(C#CCC(C(=O)OC)C(=O)OC)ccc31)[C@H](C(=O)N1CCCCCCC1)[C@H]1C(=O)O[C@H](c3ccccc3)[C@H](c3ccccc3)N1[C@@H]2c1ccccc1OCCO`, 2.68; for `COCCOC(=O)N1C(=O)[C@@]2(c3cc(C#CCCO)ccc31)[C@H](c1ccccc1OCCO)N1[C@H](c3ccccc3)[C@H](c3ccccc3)OC(=O)[C@H]1[C@@H]2C(=O)N1CCc2cc(OC)c(OC)cc2C1`, 0.321. `COC(=O)[C@@H]1N=C(c2ccc(OCCCO)cc2)O[C@@H]1c1ccccc1CN=[N+]=[N-]` had a composite z-score of 0.551. For the compound `COC(=O)[C@H](Cc1ccc(O)cc1)N1CC2=CCCC=C[C@@H]2[C@H]1[C@H](O)Cc1ccccc1`, the composite z-score is -0.53. `C=CC[C@@]1(C(=O)N(C)C)N=C(c2ccc(OCCCO)cc2)O[C@@H]1c1ccccc1` had a composite z-score of -0.232.

Test system in the next assay: not listed separately
As to the kind of experiment: small-molecule binders of probe aInhba, primary screen, biochemical, small-molecule microarray, 635/667 nm fluorescence (AID 1148).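 Also: score merges 667nm spot fluorescence with signal-to-noise for antibody binding to printed compounds.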 As to conditions: higher = more signal.
In turn, `CO[C@H]1O[C@H](CO)[C@@H](OC(=O)Nc2ccccc2)[C@@H]2OC(=O)[C@H](Cc3ccccc3)C/C=C/C[C@@H](Cc3ccccc3)C(=O)O[C@@H]12` returned a composite z-score of -0.0762. Still for that read-out and setting: the result for `CCCCC(=C=CC[C@@H](O)c1ccc(OCCO)cc1)C[C@@H](O)c1ccccn1` reads 0.0569.

Turning to `C=CCC(OC(C)=O)[C@@H]1[C@@H](N(Cc2cccc3ccccc23)C(=O)c2ccc(-c3ccccc3)cc2)c2cc(OCCCO)ccc2N1C(=O)c1ccc2ccccc2n1` (stereo not given in full), the composite z-score was found to be 0.195. `COCCOC(=O)N1C(=O)[C@@]2(c3cc(C#CC4(O)CCCCCC4)ccc31)[C@H](c1ccc(OCCO)cc1)N1[C@H](c3ccccc3)[C@H](c3ccccc3)OC(=O)[C@H]1[C@@H]2C(N)=O` showed a composite z-score of 0.0804. With `COc1ccc([Si](C)(C)[C@H]2[C@H](CCO)O[C@@]3(C(=O)N(Cc4ccc(N5CCOC5=O)cc4)c4ccccc43)[C@@H]2C)cc1`, the composite z-score was -0.0791. `Cc1c(-c2ccc(-c3ccc(Cl)c(Cl)c3)o2)nc(-c2ccccc2)c2c1CO[Si]2(C(C)C)C(C)C` gave a composite z-score of -0.179.

In turn, `O=C1OCCC=C[C@H]2OC34C=CCN(CCN5CCOCC5)C(=O)[C@H]3N(CCCO)C(=O)[C@@H]4C12` (stereo not given in full) registered a composite z-score of -0.0066. The compound `COC(=O)[C@@]1(Cc2ccc(F)cc2)[C@H]2c3cc(C(=O)N(C)C)n(CCO)c3C[C@H]2CN1C(=O)c1ccccc1` returned a composite z-score of 0.0464.

In turn, `CC(C)C[C@H]1NC(=O)[C@@H](C)NC(=O)[C@@]23C(=O)N[C@@H](Cc4ccccc4)C2[C@H](C)[C@@]2(C)O[C@H]2C3/C=C/C/C=C\CNC1=O` (stereo not given in full) had a composite z-score of -0.218. Compound `N#Cc1ccc(C(O)C2C=CC3C(=O)N(c4ccccc4)C(=O)C3N2Nc2ccc([N+](=O)[O-])cc2)cc1` (stereo not given) yielded a composite z-score of 0.252. Compound `CN(C)CCCC[C@@H]1NC(=O)[C@@H]2C[C@H](C(=O)NCc3ccc(F)cc3)[C@H](c3ccc(O)cc3)N2C1=O` displayed a composite z-score of 0.305. On the same count and under the same terms, for `CC(=O)c1ccc(C(O)C2C=CC3C(=O)N(C)C(=O)C3N2NC(=O)OC(C)(C)C)cc1` (stereo not given) the value was 0.182. In turn, `CO[C@H]1O[C@H](CO)[C@@H](OC(=O)Nc2ccc3c(c2)OCO3)[C@@H]2OC(=O)[C@@H](Cc3ccccc3)C/C=C/C[C@H](Cc3ccccc3)C(=O)O[C@@H]12` yielded a composite z-score of 0.24. Compound `O=C1NC(=O)C2C1C=CC(C(O)c1cccc(O)c1)N2Nc1ccc(Cl)cc1Cl` (stereo not given) came in with a composite z-score of -0.13. On to `Cc1ccc(S[C@]2(C(=O)NCCCN(C)C)CC(=O)N(Cc3ccccc3Cl)[C@@H]2c2ccc(CO)cc2I)cc1`, for which the composite z-score is -0.157. On the same count and under the same terms, the result for `O=c1cccc(-c2ccccc2C(F)(F)F)o1` reads 0.763.

The compound `COCCOC(=O)N1C(=O)[C@@]2(c3cc(C#CCC(C(=O)OC)C(=O)OC)ccc31)[C@H](c1ccc(OCCO)cc1)N1[C@H](c3ccccc3)[C@H](c3ccccc3)OC(=O)[C@H]1[C@@H]2C(=O)N1CCCCCCC1` gave a composite z-score of 1.91.

Consider `C[C@H]1NC(=O)C([C@@H](C)OCc2ccccc2)NC(=O)[C@@]23C(=O)N[C@@H](Cc4ccccc4)C2[C@H](C)[C@@]2(C)O[C@H]2C3/C=C/C/C=C\CNC1=O` (stereo not given in full), for which the composite z-score is -0.179.

`COCC(=C=CC[C@@H](O)c1cccc(OCCO)c1)C[C@@H](O)COCc1ccccc1` yielded a composite z-score of 0.825. In the case of `C=C(CCCC)C(=O)CC[C@H](OC(C)=O)c1ccccc1OCCO`, the composite z-score worked out at 0.0902. The same measure, in the same setting: the result for `CCC[C@@H]1C=C(C(=O)OCC)[C@H](c2ccccc2)N1S(=O)(=O)c1ccc(C)cc1` reads 0.436; that for `COCCOC(=O)N1C(=O)[C@@]2(c3cc(C#CC4(O)CCCCCC4)ccc31)[C@H](C(=O)N1CCc3cc(OC)c(OC)cc3C1)[C@H]1C(=O)O[C@H](c3ccccc3)[C@H](c3ccccc3)N1[C@@H]2c1ccc(O)cc1`, 0.306; that for `Cc1ccc(F)cc1S(=O)(=O)N[C@@H]1CCN(Cc2ccc3c(c2)OCO3)C1`, -0.128.

In turn, `COCCOC(=O)N1C(=O)[C@@]2(c3cc(C#CC4(O)CCCCCC4)ccc31)[C@H](c1ccc(OCCO)cc1)N1[C@H](c3ccccc3)[C@H](c3ccccc3)OC(=O)[C@H]1[C@@H]2C(=O)N1CCCCCCC1` had a composite z-score of 1.63.

For `CC(c1ccccc1)C(O)C1C=CC2C(=O)N(c3ccccc3)C(=O)C2N1Nc1ccc(C#N)cc1` (stereo not given), the composite z-score was 0.179. For `COC(=O)C(CC#Cc1ccc2c(c1)[C@]1(C(=O)N2)[C@H](c2ccc(O)cc2)N2[C@H](c3ccccc3)[C@H](c3ccccc3)OC(=O)[C@H]2[C@@H]1C(=O)N1CCc2cc(OC)c(OC)cc2C1)C(=O)OC`, the composite z-score is -0.101. Still for that read-out and setting: the result for `C[N+](C)(C)CCCCCCNC(=O)[C@H]1C[C@H]2C(=O)NCC(=O)N2[C@H]1c1cccc(OCCO)c1` reads -0.14; that for `COC(=O)c1c(CC[C@@H](CO)NC(=O)N[C@@H](Cc2ccccc2)Cn2cc(-c3cncn3C)nn2)oc(C(C)=O)c1C(=O)OC`, 0.0872. `O=C1O[C@@H](c2ccccc2)[C@@H](c2ccccc2)N2[C@@H](c3ccc(O)cc3)[C@]3(C(=O)Nc4ccc(C#CC5=CCCCC5)cc43)[C@@H](C(=O)N3CCCCCCC3)[C@H]12` showed a composite z-score of 1.04. Compound `COC(=O)C1=CC(CCCO)=CC(C2CC2)N(Cc2cccc(OC(F)(F)F)c2)C=C1C(=O)OC` (stereo not given) returned a composite z-score of 0.0711. In turn, `COCCOC(=O)N1C(=O)[C@@]2(c3cc(C#CCC(C(=O)OC)C(=O)OC)ccc31)[C@H](C(=O)N1CCCCCCC1)[C@H]1C(=O)O[C@H](c3ccccc3)[C@H](c3ccccc3)N1[C@@H]2c1ccccc1OCCO` had a composite z-score of 1.91.

`COCCOC(=O)N1C(=O)[C@@]2(c3cc(C#CCCO)ccc31)[C@H](c1ccccc1OCCO)N1[C@H](c3ccccc3)[C@H](c3ccccc3)OC(=O)[C@H]1[C@@H]2C(=O)N1CCc2cc(OC)c(OC)cc2C1` returned a composite z-score of -0.0448. Turning to `COC(=O)[C@@H]1N=C(c2ccc(OCCCO)cc2)O[C@@H]1c1ccccc1CN=[N+]=[N-]`, the composite z-score was determined as 0.177.

`COC(=O)[C@H](Cc1ccc(O)cc1)N1CC2=CCCC=C[C@@H]2[C@H]1[C@H](O)Cc1ccccc1` registered a composite z-score of 0.0108. Compound `C=CC[C@@]1(C(=O)N(C)C)N=C(c2ccc(OCCCO)cc2)O[C@@H]1c1ccccc1` gave a composite z-score of 0.496.
